EBV LMP1 NFkB: reduces LMP1-driven NF-kappaB luciferase signal; LMP1-induced NF-kappaB luciferase reporter cells, luminescence; inhibition, % at 12.5 µM; hit rate 0.69% among 350,000; AID 504558; in the data active means inhibition above about 41%; inconclusive means no clear call, values can overlap the other calls;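 further: 0% = neutral control wells and 100% = reference inhibitor control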
TROY NFkB inh: inhibitors of TROY-dependent NF-kB signaling | AID 1347056 | hit rate 0.98% among 360,000 | Q293 LMP1-TROYcd NF-kB luciferase reporter, 4 h | inhibition, % at 10 µM;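 active means compounds whose plate-normalised and pattern-corrected inhibition of the luciferase reporter signal at the single screening dose is 50% or more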
TWEAK-Fn14 inh: TWEAK-Fn14 signaling inhibition. TWEAK-stimulated Fn14 reporter cells, luciferase luminescence, 8 h. inhibition, % at 10 µM. hit rate 2% among 360,000; in the data active means inhibition above about 50%
PAX8 reporter: lowers PAX8-driven luciferase in RMG-I cells. RMG-I TPO-luciferase reporter, SteadyGlo, 24 h. inhibition, % at 12.6 µM. hit rate 1.2% among 360,000. AID 652154;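 active means mean replicate inhibition at least 60% with every replicate also reaching 60%; inconclusive means only one of the two criteria is met; inactive means mean below 60% and not all replicates reaching 60%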;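 further: luciferase light reporting Pax8 driven TPO promoter activity; plate controls were median of neutral control wells for no effect and mitoxantrone controls for full effect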
LGR2 inh: inhibitors of bursicon-induced Drosophila LGR2 receptor cAMP signaling; HEK293 LGR2, CRE-luciferase, bursicon-stimulated, 4 h; inhibition, % at 9.99 µM; hit rate 0.35% among 380,000; AID 720647;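 active means drop in luminescence signal, shown as inhibition above about 50% in the replicate tests, limit read from the data, passing the limit was not always enough; inconclusive means probably only some replicates passing the limit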;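 further: agonist challenge used bursicon conditioned medium at about half maximal strength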
EWS-Fli inh: blocks EWS/Fli oncoprotein-driven transcription. A673 NR0B1-luciferase reporter, viability-normalised. inhibition, % at 12.6 µM. hit rate 0.67% among 350,000;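 active means mean inhibition of at least 50% after viability correction, with every replicate also passing that limit; inconclusive means mean reaches 50% but only one of two replicates passes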;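 further: firefly luciferase signal divided by Alamar Blue viability fluorescence both relative to DMSO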
* = called active by the depositor; u = inconclusive; x = no result shown. Only some compounds are listed: those with a hit (about 3.2% of all), similar ones and a draw of the others.

SMILES	EBV LMP1 NFkB	TROY NFkB inh	TWEAK-Fn14 inh	PAX8 reporter	LGR2 inh	EWS-Fli inh
Nc1cccc2c1C(=O)N(C(=O)/C=C/c1ccc(F)cc1)C2=O	-9	16	84*	22	47	10
Cc1noc(C)c1S(=O)(=O)Nc1ccc2c(c1)C(=O)N([C@@H](C)CO)C[C@@H](C)[C@H](CN(C)C(=O)c1ccccc1)OCCCC[C@H](C)O2	x	x	x	-10	-2	-1
O=C1[C@H]2[C@@H](c3ccccc3)N[C@]3(CCCN(Cc4ccco4)C3=O)[C@H]2C(=O)N1Cc1ccccc1	-1	10	10	3	7	6
COc1cccc(NC(=S)Nc2ccc(Br)cc2Cl)c1	-5	-38	6	1	-50	-7
N#C[C@@H]1[C@H](c2ccccc2)[C@H](CO)N1C(=O)Cc1ccccn1	x	x	x	-28	3	-11
N#C[C@H]1[C@H](c2ccccc2)[C@H](CO)N1C(=O)CN1CCOCC1	x	x	x	-18	x	4
O=C(C1CCN(S(=O)(=O)c2cccnc2)CC1)N1CCN(c2ccccc2Cl)CC1	2	-4	-2	x	x	x
O=C(Cn1cnc2c(NCc3ccccc3)ncnc21)NCc1ccc2c(c1)OCO2	-1	5	-14	0	-12	14
Cc1nc(NC(=O)C(C)(C)C)sc1-c1nc(N)sc1-n1cc(-c2ccccc2)nn1	x	-11	14	1	6	-10
O=C(C[C@H]1CC[C@@H](NC(=O)CCN2CCCCC2)[C@H](CO)O1)NCc1ccc(Cl)c(Cl)c1	x	x	x	-8	2	-7
O=S(=O)(Cc1nnnn1-c1ccc(Br)cc1)c1ccccc1	-4	-5	2	4	3	-4
C[n+]1cccc(C(=O)NNC(=O)C23CC4CC(CC(C4)C2)C3)c1	-5	52*	1	-10	-24	9
c1ccc(-c2ccc(-c3nc(-c4ccncc4)no3)cc2)cc1	3	30	65*	x	x	x
CCCCc1ccc(NC(=O)c2cnccn2)cc1	24	1	64*	-27	65*	0
COc1ccc(-c2noc(CCCC(=O)O)n2)cc1	-4	40	78*	x	x	x
C[C@H]1CCCCO[C@@H](CN(C)S(=O)(=O)c2ccc(Cl)cc2)[C@@H](C)CN([C@@H](C)CO)C(=O)c2cc(NS(=O)(=O)c3ccccc3)ccc2O1	8	19	9	u	29	8
CC(C)(C)c1ccc(OC(=O)Nc2ccc(O)c(C(=O)O)c2)cc1	7	13	73*	1	-21	8
Cc1cc(C)c(CSc2ncc(-c3ccc([N+](=O)[O-])cc3)[nH]2)c(C)c1	-3	57*	41	x	3	x
COc1ccc(CN(C)C[C@@H]2Oc3c(NC(=O)NC4CCCCC4)cccc3C(=O)N([C@H](C)CO)C[C@H]2C)cc1	x	x	x	14	12	13
CCn1c(NC(=O)c2ccc(F)cc2)c2ccccc2nc1=O	-2	14	-4	7	x	x
COc1cc(/C=C2/NC(=O)N(c3cccc(Cl)c3)C2=O)ccc1O	-13	9	34	12	-2	29
COc1ccc(NC(=O)/C(Cl)=C(/Cl)S(=O)Cc2ccccc2Cl)cn1 (configuration not stated)	89*	x	x	x	x	x
O=C(C1CCCC1)N1CC2(C1)[C@H](c1ccccc1)[C@@H](CO)N2Cc1ccccc1F	x	x	x	x	-13	3
Cc1nc(Nc2ccc(S(=O)(=O)N3CCCCC3C)cc2)c2nnn(Cc3ccccc3)c2n1 (configuration not stated)	3	19	66*	35	6	24
COc1cccc(CC(=O)OCC(=O)NCCc2ccc(F)cc2)c1	2	-8	54*	5	-8	-2
COc1cc(CN2CCc3ccccc3C2)cc([N+](=O)[O-])c1O	-5	10	0	-12	-1	15
COc1ccc(C(=O)c2sc(Nc3ccccc3F)nc2N)cc1	13	-13	-1	-137	-89	-131

Source: PubChem (several laboratories)
